# Test results: PubChem BioAssay (EPA / NIEHS)
# Results filed as inconclusive are left out. Calls of active or inactive are those of the source. Rule for the calls, unless noted: active = hit-call score of the fitted dose curve at least 0.9, where 1 is the maximum; inconclusive = response in the unintended direction; inactive = score below 0.9.
# Target: Agonist Androgen Response Element (ARE), AR (gene 367) (UniProt P10275)
# Assay: OT_AR_ARELUC_AG_1440: Odyssey Thera (OT) 24-hour CHO-K1 Luciferase Assay for Agonist Androgen Response Element (ARE) (AID 2283379)
# Method in brief: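 Readout: luciferase bioluminescence from CHO-K1 ARE-luc cells, measured 24 h post-dosing; agonism = increased mean luminescence vs DMSO controls, fitted in positive direction.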
# Chain of Agonist Androgen Response Element (ARE), AR (gene 367) (P10275 whole entry, looked up): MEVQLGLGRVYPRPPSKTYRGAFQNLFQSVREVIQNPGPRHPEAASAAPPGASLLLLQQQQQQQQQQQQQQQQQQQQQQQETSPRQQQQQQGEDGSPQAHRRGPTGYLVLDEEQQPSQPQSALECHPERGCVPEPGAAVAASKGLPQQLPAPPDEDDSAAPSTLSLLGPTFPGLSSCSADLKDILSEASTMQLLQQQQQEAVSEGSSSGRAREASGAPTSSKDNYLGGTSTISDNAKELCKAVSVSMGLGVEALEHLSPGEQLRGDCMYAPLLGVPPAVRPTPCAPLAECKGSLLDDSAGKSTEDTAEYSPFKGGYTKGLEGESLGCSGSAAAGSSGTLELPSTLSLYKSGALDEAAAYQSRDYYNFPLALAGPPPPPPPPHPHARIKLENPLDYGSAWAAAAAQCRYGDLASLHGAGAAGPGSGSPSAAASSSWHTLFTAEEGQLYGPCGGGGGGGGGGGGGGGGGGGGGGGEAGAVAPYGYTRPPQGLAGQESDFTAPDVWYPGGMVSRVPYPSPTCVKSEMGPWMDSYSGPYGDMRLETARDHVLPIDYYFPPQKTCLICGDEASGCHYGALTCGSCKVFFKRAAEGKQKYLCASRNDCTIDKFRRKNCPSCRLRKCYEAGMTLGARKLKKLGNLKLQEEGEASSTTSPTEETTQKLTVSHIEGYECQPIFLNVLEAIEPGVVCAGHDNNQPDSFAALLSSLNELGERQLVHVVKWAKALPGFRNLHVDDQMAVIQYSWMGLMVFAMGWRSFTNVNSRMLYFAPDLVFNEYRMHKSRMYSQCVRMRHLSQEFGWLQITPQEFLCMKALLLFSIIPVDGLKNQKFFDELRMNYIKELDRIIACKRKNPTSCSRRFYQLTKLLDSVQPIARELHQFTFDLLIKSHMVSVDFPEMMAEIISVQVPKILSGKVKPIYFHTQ
row,SMILES,outcome
1,CN(C)Cc1cc(CN(C)C)c(O)c(CN(C)C)c1,inactive
2,Cc1c(C(=O)c2c[nH]n(C)c2=O)ccc(S(C)(=O)=O)c1C1=NOCC1,inactive
3,COc1cc(O)c(C(=O)c2ccccc2)cc1S(=O)(=O)O,inactive
4,CC(=O)OCc1ccccc1,inactive
5,CC(=O)OC1CCCCC1C(C)(C)C (stereo not given),inactive
6,CCc1cccc(C)c1N,inactive
7,O=C(O)c1ccc2c(c1)C(=O)OC2=O,inactive
8,CCCCC(CC)COC(=O)/C=C/c1ccc(OC)cc1 (stereo not given),inactive

# Target: Estrogen receptor beta (Homo sapiens) (UniProt Q92731)
# Sequence (Q92731 whole entry, looked up, the tested form may be a part): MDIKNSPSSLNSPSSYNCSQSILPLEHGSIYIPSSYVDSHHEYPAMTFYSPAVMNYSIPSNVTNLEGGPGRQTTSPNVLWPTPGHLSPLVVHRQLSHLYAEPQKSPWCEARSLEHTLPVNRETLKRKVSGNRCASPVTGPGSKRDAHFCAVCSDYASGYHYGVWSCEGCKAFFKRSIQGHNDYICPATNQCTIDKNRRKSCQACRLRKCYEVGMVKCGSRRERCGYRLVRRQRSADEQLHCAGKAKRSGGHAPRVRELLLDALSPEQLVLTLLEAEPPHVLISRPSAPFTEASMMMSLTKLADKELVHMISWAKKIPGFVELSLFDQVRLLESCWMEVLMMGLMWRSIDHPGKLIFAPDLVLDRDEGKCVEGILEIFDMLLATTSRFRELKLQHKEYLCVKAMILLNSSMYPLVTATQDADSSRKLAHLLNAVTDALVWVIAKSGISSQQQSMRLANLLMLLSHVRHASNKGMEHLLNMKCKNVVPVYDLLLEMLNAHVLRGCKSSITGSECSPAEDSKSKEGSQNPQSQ
# Assay: OT_ER_ERbERb_1440: Odyssey Thera (OT) 24-hour HEK293T Protein-Complementation Assay for Estrogen Receptor-beta/-beta Homodimer (AID 2283380);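 note: fluorescence gain from ER beta LBD homodimer complementation read by laser scanning cytometry; scored as signal increase over DMSO baseline for both agonists and antagonists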
# Method in brief: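 Fluorescence increase, nuclear for agonists or whole-cell for antagonists, relative to DMSO vehicle, quantified by laser scanning cytometer after fixation and Draq5 staining. Readout from 24 h treatment of HEK293T cells carrying complementation-paired ER beta LBD (aa 310-547).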
SMILES,AC50,outcome
O=C(Nc1ccccc1)c1cc(Cl)ccc1O,33.9 µM (active),–
Oc1ccccc1Cc1ccccc1O,11.8 µM (active),–
CCN1CN(CC)CN(CC)C1,–,inactive
O=C(O)C1CCC(C(=O)O)CC1 (stereo not given),–,inactive
CCCCc1ccc(Cl)cc1,–,inactive
CCCCCC(=O)OCC,–,inactive
CCOC(=O)c1ccc(C)cc1,–,inactive
CC(C)c1ccc(O)c(C(C)C)c1,–,inactive
C=C[C@@]1(C)CC(=O)[C@]2(O)[C@@]3(C)[C@@H](O)CCC(C)(C)[C@@H]3[C@H](O)[C@H](OC(C)=O)[C@@]2(C)O1,27.4 µM (active),–
CCCCOCCOC(=O)COc1ccc(Cl)cc1Cl,–,inactive
CN(C)c1ccc2nc3ccc(=[N+](C)C)cc-3sc2c1,14.7 µM (active),–
CCCCC(=O)O,–,inactive
Nc1ccc(C(=O)O)cc1,–,inactive
Cc1c(C(=O)c2c[nH]n(C)c2=O)ccc(S(C)(=O)=O)c1C1=NOCC1,–,inactive
CC(C)c1cc(C(C)C)cc(C(C)C)c1,–,inactive
COc1cc(O)c(C(=O)c2ccccc2)cc1S(=O)(=O)O,–,inactive

SMILES,AC50,outcome
CC(=O)OCc1ccccc1,–,inactive
CCCCCCCCCCCC(=O)N(C)CC(=O)O,–,inactive
CC(=O)OC1CCCCC1C(C)(C)C (stereo not given),–,inactive
CCCCNS(=O)(=O)c1ccccc1,–,inactive
CC(C)(C)C1CCC(=O)CC1,–,inactive
O=S(=O)(O)c1ccc(N=Nc2c(O)ccc3ccccc23)cc1,–,inactive
CCCCCCCCC(CO)CCCCCC (stereo not given),–,inactive
CCCCCCOC(=O)CCCCC(=O)OCCCCCC,–,inactive
CCCCNC(=S)NCCCC,–,inactive
C=CCOC(=O)c1ccc(C(=O)OCC=C)c(C(=O)OCC=C)c1,–,inactive
CC1=CCC2CC1C2(C)C (stereo not given),–,inactive
CCCCC(CC)COS(=O)(=O)O (stereo not given),–,inactive
CCOC(=O)C1=NOC(c2ccccc2)(c2ccccc2)C1,–,inactive
CCOC(=O)c1ccccc1C,29.4 µM (active),–
O=C(O)c1ccc2c(c1)C(=O)OC2=O,–,inactive
CCCCC(C=O)CC (stereo not given),–,inactive

# Target: Estrogen receptor (Homo sapiens) (UniProt P03372)
# Sequence (P03372 whole entry, looked up): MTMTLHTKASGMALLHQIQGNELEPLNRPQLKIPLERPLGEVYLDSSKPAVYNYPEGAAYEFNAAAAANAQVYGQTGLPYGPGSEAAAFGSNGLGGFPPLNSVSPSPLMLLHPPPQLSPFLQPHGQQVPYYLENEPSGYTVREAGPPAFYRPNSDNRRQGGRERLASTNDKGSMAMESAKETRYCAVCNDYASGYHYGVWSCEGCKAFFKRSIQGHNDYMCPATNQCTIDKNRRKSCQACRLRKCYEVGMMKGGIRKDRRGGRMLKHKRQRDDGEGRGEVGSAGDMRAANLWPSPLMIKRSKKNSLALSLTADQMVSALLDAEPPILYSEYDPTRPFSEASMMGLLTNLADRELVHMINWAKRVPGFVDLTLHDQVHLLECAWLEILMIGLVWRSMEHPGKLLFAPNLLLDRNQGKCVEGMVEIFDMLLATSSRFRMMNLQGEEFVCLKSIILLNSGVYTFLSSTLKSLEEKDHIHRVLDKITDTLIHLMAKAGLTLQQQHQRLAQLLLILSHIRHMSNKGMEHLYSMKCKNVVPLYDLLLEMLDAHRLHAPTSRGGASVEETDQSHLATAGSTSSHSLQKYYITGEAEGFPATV
# Assay: OT_ERa_GFPERaERE_0480: Odyssey Thera (OT) 8-hour HeLa Transcription Induction Assay for Estrogen Receptor (AID 2283381; active = hit-call score of the fitted dose curve at least 0.9, where 1 is the maximum; inactive = score below 0.9)
# Method in brief: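 An 8 h HeLa transcription-induction format with a GFP reporter under ERE control, read by fluorescence microscopy; single endpoint fitted positively with DMSO as baseline.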
SMILES,outcome,AC50
O=C(Nc1ccccc1)c1cc(Cl)ccc1O,inactive,–
Oc1ccccc1Cc1ccccc1O,inactive,–
CCN1CN(CC)CN(CC)C1,inactive,–
O=C(O)C1CCC(C(=O)O)CC1 (stereo not given),inactive,–
CCCCc1ccc(Cl)cc1,inactive,–
CCCCCC(=O)OCC,inactive,–
CCOC(=O)c1ccc(C)cc1,inactive,–
CC(C)c1ccc(O)c(C(C)C)c1,inactive,–
C=C[C@@]1(C)CC(=O)[C@]2(O)[C@@]3(C)[C@@H](O)CCC(C)(C)[C@@H]3[C@H](O)[C@H](OC(C)=O)[C@@]2(C)O1,–,89.1 µM (active)
CCCCOCCOC(=O)COc1ccc(Cl)cc1Cl,inactive,–
CN(C)Cc1cc(CN(C)C)c(O)c(CN(C)C)c1,inactive,–
CN(C)c1ccc2nc3ccc(=[N+](C)C)cc-3sc2c1,–,40.6 µM (active)
CCCCC(=O)O,inactive,–
Nc1ccc(C(=O)O)cc1,inactive,–
Cc1c(C(=O)c2c[nH]n(C)c2=O)ccc(S(C)(=O)=O)c1C1=NOCC1,inactive,–
CC(C)c1cc(C(C)C)cc(C(C)C)c1,inactive,–
COc1cc(O)c(C(=O)c2ccccc2)cc1S(=O)(=O)O,inactive,–
CC(=O)OCc1ccccc1,inactive,–

SMILES,outcome,AC50
CCCCCCCCCCCC(=O)N(C)CC(=O)O,inactive,–
CC(=O)OC1CCCCC1C(C)(C)C (stereo not given),inactive,–
CCCCNS(=O)(=O)c1ccccc1,inactive,–
CCc1cccc(C)c1N,inactive,–
CC(C)(C)C1CCC(=O)CC1,inactive,–
O=S(=O)(O)c1ccc(N=Nc2c(O)ccc3ccccc23)cc1,inactive,–
CCCCCCCCC(CO)CCCCCC (stereo not given),inactive,–
CCCCCCOC(=O)CCCCC(=O)OCCCCCC,inactive,–
CCCCNC(=S)NCCCC,inactive,–
C=CCOC(=O)c1ccc(C(=O)OCC=C)c(C(=O)OCC=C)c1,inactive,–
CC1=CCC2CC1C2(C)C (stereo not given),inactive,–
CCCCC(CC)COS(=O)(=O)O (stereo not given),inactive,–
CCOC(=O)C1=NOC(c2ccccc2)(c2ccccc2)C1,inactive,–
CCOC(=O)c1ccccc1C,inactive,–
O=C(O)c1ccc2c(c1)C(=O)OC2=O,inactive,–
CCCCC(C=O)CC (stereo not given),inactive,–
CCCCC(CC)COC(=O)/C=C/c1ccc(OC)cc1 (stereo not given),inactive,–

# Target: Estrogen receptor (Homo sapiens) (UniProt P03372)
# Assay: OT_ERa_GFPERaERE_0120: Odyssey Thera (OT) 2-hour HeLa Transcription Induction Assay for Estrogen Receptor (AID 2283382)
# Method in brief: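 Two-hour compound treatment of HeLa cells preceded microscopy imaging of an inducible fluorescent reporter. Image-based quantification gave one endpoint, analysed for signal increase relative to DMSO controls.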
SMILES,outcome,AC50
O=C(Nc1ccccc1)c1cc(Cl)ccc1O,inactive,–
Oc1ccccc1Cc1ccccc1O,inactive,–
CCN1CN(CC)CN(CC)C1,inactive,–
O=C(O)C1CCC(C(=O)O)CC1 (stereo not given),inactive,–
CCCCc1ccc(Cl)cc1,inactive,–
CCCCCC(=O)OCC,inactive,–
CCOC(=O)c1ccc(C)cc1,inactive,–
CC(C)c1ccc(O)c(C(C)C)c1,inactive,–
C=C[C@@]1(C)CC(=O)[C@]2(O)[C@@]3(C)[C@@H](O)CCC(C)(C)[C@@H]3[C@H](O)[C@H](OC(C)=O)[C@@]2(C)O1,inactive,–
CCCCOCCOC(=O)COc1ccc(Cl)cc1Cl,inactive,–
CN(C)Cc1cc(CN(C)C)c(O)c(CN(C)C)c1,inactive,–
CN(C)c1ccc2nc3ccc(=[N+](C)C)cc-3sc2c1,–,28.2 µM (active)
CCCCC(=O)O,inactive,–
Nc1ccc(C(=O)O)cc1,inactive,–
Cc1c(C(=O)c2c[nH]n(C)c2=O)ccc(S(C)(=O)=O)c1C1=NOCC1,inactive,–
CC(C)c1cc(C(C)C)cc(C(C)C)c1,inactive,–
COc1cc(O)c(C(=O)c2ccccc2)cc1S(=O)(=O)O,inactive,–
CC(=O)OCc1ccccc1,inactive,–

SMILES,outcome,AC50
CCCCCCCCCCCC(=O)N(C)CC(=O)O,inactive,–
CC(=O)OC1CCCCC1C(C)(C)C (stereo not given),inactive,–
CCCCNS(=O)(=O)c1ccccc1,inactive,–
CCc1cccc(C)c1N,inactive,–
CC(C)(C)C1CCC(=O)CC1,inactive,–
O=S(=O)(O)c1ccc(N=Nc2c(O)ccc3ccccc23)cc1,inactive,–
CCCCCCCCC(CO)CCCCCC (stereo not given),–,17.7 µM (active)
CCCCCCOC(=O)CCCCC(=O)OCCCCCC,inactive,–
CCCCNC(=S)NCCCC,inactive,–
C=CCOC(=O)c1ccc(C(=O)OCC=C)c(C(=O)OCC=C)c1,inactive,–
CC1=CCC2CC1C2(C)C (stereo not given),inactive,–
CCCCC(CC)COS(=O)(=O)O (stereo not given),inactive,–
CCOC(=O)C1=NOC(c2ccccc2)(c2ccccc2)C1,inactive,–
CCOC(=O)c1ccccc1C,inactive,–
O=C(O)c1ccc2c(c1)C(=O)OC2=O,–,22.6 µM (active)
CCCCC(C=O)CC (stereo not given),inactive,–
CCCCC(CC)COC(=O)/C=C/c1ccc(OC)cc1 (stereo not given),inactive,–
